For 13 compounds, composite z-score and z-score results are on record in PubChem BioAssay.

Activity calls are given as the source filed them.

In assay [1] the test system is Plasmodium falciparum Sir2 (PF13_0152, Sir2A). Briefly: Plasmodium falciparum Sir2A binding compounds – biochemical, small-molecule microarray, 635 nm fluorescence, primary screen (AID 1098).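 Note: score merges spot fluorescence intensity with its signal-to-noise ratio.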 To be noted: fluorescence 635 nm, higher = more signal.
Assay [2] is described as follows: probe aDKK1 binding to arrayed compounds – biochemical, biotinylated probe, 635/667 nm fluorescence, primary screen (AID 1099).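 Note: score merges 667nm spot fluorescence with signal to noise across triplicate slides; reference of the scale not given here.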 To be noted: small-molecule microarray, higher = more signal.
Assay [3] in a line: probe aCHRDL2 binding to arrayed compounds – biochemical, biotinylated probe, 635/667 nm fluorescence, primary screen (AID 1100). The note with it: small-molecule microarray, higher = more signal.
Assay [4] in a line: change in splice reporter luminescence, either direction, cell-based, HEK293, spliceosome inhibition project, primary screen (AID 1101).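 Note: HEK293 cells carrying a splicing-competent luciferase reporter gene; test concentration not given here.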 The note with it: HEK293 splicing luciferase reporter, 24 h, higher = more signal, called active from +8 up or from −8 down. For orientation: In a reporter assay the amount or activity of a reporter protein is the signal.
Assay [5] has as its target Fibroblast growth factor 10 (Homo sapiens) (UniProt O15520). Briefly: compounds binding fibroblast growth factor 10 – biochemical, small-molecule microarray, 635 nm fluorescence, primary screen (AID 1102). The note with it: FGF10 binding, fluorescence 635 nm, higher = more signal.
Assay [6] deals with glycogen synthase kinase-3 (GSK3A per assay name; protocol says GSK3B). Briefly: compounds binding glycogen synthase kinase-3 – biochemical, small-molecule microarray, 635 nm fluorescence, GSK3A, primary screen (AID 1103). Note: the record names both GSK3A and GSK3B. To be noted: fluorescence 635 nm, higher = more signal.
Assay [7] has as its target Epidermal growth factor receptor (Homo sapiens) (UniProt P00533). Briefly: compounds binding epidermal growth factor receptor – biochemical, small-molecule microarray, 635 nm fluorescence, primary screen (AID 1104).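 Note: score merges 667 nm emission intensity with spot signal to noise over triplicate slides.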 The note with it: EGFR binding, higher = more signal.
For assay [8], the target named is Follistatin-related protein 3 (Homo sapiens) (UniProt O95633). Briefly: compounds binding follistatin-related protein 3 – biochemical, small-molecule microarray, 635 nm fluorescence, primary screen (AID 1105).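 Note: score merges emission near 667 nm and signal to noise per printed spot across three slides.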 To be noted: FSTL3 binding, higher = more signal.
In assay [9] the target is Dickkopf-related protein 1 (Homo sapiens) (UniProt O94907). Briefly: small molecules binding DKK1 protein – biochemical, small-molecule microarray, 635 nm fluorescence scan, primary screen (AID 1106).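 Note: score merges emission near 667 nm with signal to noise over three replicate slides.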 To be noted: higher = more signal.
In assay [10] the test system is Inhibin beta A chain (activin A). Description: small molecules binding activin A – biochemical, small-molecule microarray, 635 nm fluorescence scan, primary screen (AID 1107).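 Note: mouse activin A protein probed at 4.33 µg/mL on printed slides; score merges bound-protein fluorescence near 667 nm with spot signal-to-noise.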 To be noted: INHBA, higher = more signal.

Chain of Fibroblast growth factor 10 (Homo sapiens) (O15520 whole entry, looked up): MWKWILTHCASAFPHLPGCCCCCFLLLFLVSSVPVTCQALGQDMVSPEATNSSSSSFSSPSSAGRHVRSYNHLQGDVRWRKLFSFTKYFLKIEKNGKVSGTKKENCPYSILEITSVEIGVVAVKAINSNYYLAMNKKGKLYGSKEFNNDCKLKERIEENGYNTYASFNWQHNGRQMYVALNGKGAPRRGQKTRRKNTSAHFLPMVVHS
Chain of Dickkopf-related protein 1 (Homo sapiens) (O94907 whole entry, looked up): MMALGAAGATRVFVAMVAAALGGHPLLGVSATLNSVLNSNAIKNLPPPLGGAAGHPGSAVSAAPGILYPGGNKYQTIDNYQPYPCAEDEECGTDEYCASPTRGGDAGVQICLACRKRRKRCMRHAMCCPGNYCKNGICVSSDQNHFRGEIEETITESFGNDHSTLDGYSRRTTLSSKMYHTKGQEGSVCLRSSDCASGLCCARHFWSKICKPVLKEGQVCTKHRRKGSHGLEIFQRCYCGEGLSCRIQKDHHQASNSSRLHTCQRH
Chain of Epidermal growth factor receptor (Homo sapiens) (P00533 whole entry, looked up): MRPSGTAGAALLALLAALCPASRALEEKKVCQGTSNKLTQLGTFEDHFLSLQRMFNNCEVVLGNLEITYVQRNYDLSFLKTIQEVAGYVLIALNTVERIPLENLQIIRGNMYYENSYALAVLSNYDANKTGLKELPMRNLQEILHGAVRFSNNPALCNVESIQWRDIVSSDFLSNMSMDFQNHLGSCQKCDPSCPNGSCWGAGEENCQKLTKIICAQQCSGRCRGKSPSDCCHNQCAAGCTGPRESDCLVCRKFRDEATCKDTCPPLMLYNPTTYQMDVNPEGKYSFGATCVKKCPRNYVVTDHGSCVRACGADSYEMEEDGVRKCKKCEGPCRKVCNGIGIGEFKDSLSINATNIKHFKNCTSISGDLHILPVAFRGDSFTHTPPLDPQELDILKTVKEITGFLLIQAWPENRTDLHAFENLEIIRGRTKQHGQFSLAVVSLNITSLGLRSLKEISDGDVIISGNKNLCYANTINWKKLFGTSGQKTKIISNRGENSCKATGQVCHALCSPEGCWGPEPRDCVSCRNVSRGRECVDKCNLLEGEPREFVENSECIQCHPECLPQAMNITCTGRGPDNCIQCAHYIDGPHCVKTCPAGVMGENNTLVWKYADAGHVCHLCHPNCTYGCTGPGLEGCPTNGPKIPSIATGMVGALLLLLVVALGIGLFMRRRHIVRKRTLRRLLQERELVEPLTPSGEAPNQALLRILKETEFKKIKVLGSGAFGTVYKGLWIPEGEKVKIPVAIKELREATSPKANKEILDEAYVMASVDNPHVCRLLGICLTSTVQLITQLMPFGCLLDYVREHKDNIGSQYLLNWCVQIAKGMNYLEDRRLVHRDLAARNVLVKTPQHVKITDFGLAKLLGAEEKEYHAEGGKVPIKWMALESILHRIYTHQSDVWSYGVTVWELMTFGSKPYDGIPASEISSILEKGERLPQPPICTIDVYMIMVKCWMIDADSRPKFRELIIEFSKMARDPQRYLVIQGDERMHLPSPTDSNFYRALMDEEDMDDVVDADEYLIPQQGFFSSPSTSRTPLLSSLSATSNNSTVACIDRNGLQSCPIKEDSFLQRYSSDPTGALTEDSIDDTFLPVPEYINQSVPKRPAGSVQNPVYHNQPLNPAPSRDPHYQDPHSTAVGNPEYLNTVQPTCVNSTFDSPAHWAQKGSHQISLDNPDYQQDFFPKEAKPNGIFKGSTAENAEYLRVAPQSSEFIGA
Chain of Follistatin-related protein 3 (Homo sapiens) (O95633 whole entry, looked up): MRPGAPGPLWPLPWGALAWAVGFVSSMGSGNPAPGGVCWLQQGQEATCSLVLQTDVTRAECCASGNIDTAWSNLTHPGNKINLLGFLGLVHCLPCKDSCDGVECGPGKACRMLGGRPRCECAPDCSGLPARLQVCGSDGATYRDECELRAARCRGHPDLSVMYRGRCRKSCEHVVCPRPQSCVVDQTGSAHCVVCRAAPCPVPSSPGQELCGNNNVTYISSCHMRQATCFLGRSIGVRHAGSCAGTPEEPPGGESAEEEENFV

On to `CN(C)CCCC[C@@H]1NC(=O)[C@H]2C[C@@H](C(=O)O)[C@@H](c3cccc(OCCO)c3)N2C1=O`, for which the composite z-score in [1] was found to be 1.67; in assay [2] it was 0.696; in assay [3], 0.555; in assay [5], 0.702; in [6] it was 1.14; in assay [7] it was 0.258. The composite z-score in assay [8] was 0.666; in assay [9] it was 0.969; in [10] it was 0.658. The z-score in assay [4] is -0.348 (inactive).

Take `COCCOC(=O)N1C(=O)[C@@]2(c3cc(C#CC4=CCCCC4)ccc31)[C@H](C(=O)N1CCc3cc(OC)c(OC)cc3C1)[C@H]1C(=O)O[C@H](c3ccccc3)[C@H](c3ccccc3)N1[C@@H]2c1ccc(O)cc1`: the composite z-score in [1] was 1.04; in assay [2], 0.26; in assay [3], -0.0061; in assay [5], 0.438; in assay [6], 1.12; in assay [7], 1.32. The composite z-score in assay [8] stood at 0.583; in assay [9], 0.391; in assay [10], 0.732. In addition, the z-score in [4] is -0.258 (inactive).

Turning to `COc1ccc(C#Cc2ccc3c(c2)[C@]2(C(=O)N3)[C@H](c3ccc(OCCO)cc3)N3[C@H](c4ccccc4)[C@H](c4ccccc4)OC(=O)[C@H]3[C@@H]2C(=O)O)cc1`, the composite z-score was found to be 0.955 in [1]; 0.606 in [2]; 0.176 in assay [3]; 1.42 in assay [5]; 1.22 in assay [6]; 0.398 in assay [7]. Moreover, the values for the composite z-score in [8], in [9] and in assay [10] were 1.44, 0.183 and 0.751, respectively. In addition, the z-score in assay [4] was -1.35 (inactive).

As for `CO[C@H]1O[C@H](CO)[C@@H](OC(=O)Nc2ccccc2)[C@@H]2OC(=O)[C@H](Cc3ccccc3)C/C=C/C[C@@H](Cc3ccccc3)C(=O)O[C@@H]12`, the composite z-score in assay [1] worked out at 1.46; in assay [2], 0.273; in assay [3] it was 0.651; in assay [5] it was 1.04; in assay [6], 0.56; in assay [7], 0.0366. Further, the composite z-score in [8] is 0.877; in [9], 0.048; in [10], 1.14. The z-score in [4] was -0.724 (inactive).

In the case of `CCOC(=O)C[C@H]1[C@H](OC(=O)c2ccc(-c3ccccc3)cc2)[C@@H](NC(=O)CC(C)C)c2cc(OCCCO)ccc2N1C(=O)Cc1ccc(OC)cc1`, the composite z-score in [1] is -0.146; in [2], 0.448; in assay [3], 0.624; in assay [5] it was 0.22; in assay [6], 0.0434; in assay [7] it was -0.263. Moreover, the composite z-score in assay [8] was -0.195; in assay [9], -0.204; in assay [10], -0.353. In assay [4], the z-score was -0.463 (inactive).

With `COCCOC(=O)N1C(=O)[C@@]2(c3cc(C#Cc4ccc(OC)cc4)ccc31)[C@H](c1ccc(OCCO)cc1)N1[C@H](c3ccccc3)[C@H](c3ccccc3)OC(=O)[C@H]1[C@@H]2C(=O)N1CCCCCCC1`, the composite z-score was found to be 1.7 in assay [1]; 2.22 in [2]; 1.36 in assay [3]; 0.821 in assay [5]; 1.24 in [6]; 0.719 in assay [7]. The composite z-score came to 1.52 in assay [8], 1.29 in [9] and 1.65 in [10]. For the same compound, the z-score in assay [4] was -1.58 (inactive).

On to `C=C(CCCC)/C(=C/C[C@H](OC(C)=O)c1cccc(OCCO)c1)c1cc(C(=O)OC)ccc1OC`, for which the composite z-score in assay [1] was 0.286; in assay [2] it was -0.197; in [3] it was -0.096; in assay [5], 0.148; in assay [6] it was -0.157; in assay [7], -0.842. Also, the composite z-score in assay [8] was -0.574; in [9], -0.344; in [10] it was 0.518. Besides, in [4], the z-score is -0.325 (inactive).

Consider `COc1ccc(CC[C@H](O)c2cccc(OCC(=O)OC(C)(C)C)c2)cc1`, for which the composite z-score in [1] was 1.16; in [2] it was 0.15; in assay [3], -0.0667; in assay [5], 0.883; in [6], 1.06; in [7], 0.344. Besides, the composite z-score in assay [8] was 1.09; in assay [9], 0.688; in assay [10], -0.0035. Besides, in assay [4], the z-score was 1.3 (inactive).

Consider `CC(C)C[C@@H]1NC(=O)[C@@H]2C[C@H](C(=O)O)[C@H](c3ccc(O)cc3)N2C1=O`, for which the composite z-score in assay [1] turned out to be 1.44; in [2] it was 0.361; in assay [3], 0.383; in [5] it was 0.914; in assay [6], 1.31; in [7], 0.801. The results for the composite z-score in assay [8], in [9] and in assay [10] were 1.25, 0.976 and -0.0021, respectively. Also, in assay [4], the z-score was -0.687 (inactive).

As for `CC(=O)c1ccc(C(O)C2C=CC3C(=O)N(C)C(=O)C3N2NC(=O)OC(C)(C)C)cc1` (stereo not given), the composite z-score in assay [1] was 1.44; in [2], 0.86; in assay [3] it was 0.948; in assay [5], 1.17; in assay [6], 0.944; in [7], -0.499. Moreover, the composite z-score in assay [8] is 0.425; in [9] it was -0.698; in assay [10], -0.149. The z-score in assay [4] is 1.66 (inactive).

For the compound `O=C1OCCC/C=C\[C@H]2OC34C=CCN(Cc5ccccc5)C(=O)[C@H]3N(CCCCCO)C(=O)[C@@H]4C12` (stereo not given in full), the composite z-score in [1] was 1.21; in assay [2], -0.312; in [3] it was 0.312; in assay [5] it was -0.744; in assay [6], -0.823; in assay [7], -1.1. Besides, the composite z-score in assay [8] was -0.808; in [9] it was -0.663; in assay [10], 0.933. Also, the z-score in assay [4] was -0.0325 (inactive).

Regarding `COCCOC(=O)N1C(=O)[C@@]2(c3ccccc31)[C@H](c1ccc(OCCO)cc1)N1[C@H](c3ccccc3)[C@H](c3ccccc3)OC(=O)[C@H]1[C@@H]2C(=O)N1CCN(c2ncccn2)CC1`, the composite z-score in assay [1] came out at 1.22; in [2] it was 0.639; in [3], 0.539; in assay [5], 1.42; in assay [6], 1.34; in assay [7], 0.791. Also, the composite z-score amounted to 1.44 in [8], 1.09 in assay [9] and 0.943 in assay [10]. The z-score in assay [4] was -0.483 (inactive).

Take `[N-]=[N+]=NCc1ccccc1C[C@]1(C(=O)NCc2ccccc2)N=C(c2ccc(OCCCO)cc2)O[C@H]1c1ccccc1CN=[N+]=[N-]`: the composite z-score in assay [1] was 1.03; in assay [2] it was 1.22; in assay [3], 0.889; in [5], -0.0516; in [6], 0.412; in assay [7] it was -0.253. For the same compound, the composite z-score in assay [8] was 0.0358; in assay [9], -0.726; in assay [10] it was 0.794. The z-score in assay [4] is -1.33 (inactive).
